Bioassay records (PubChem)
Pf growth 96h: Primary qHTS for delayed death inhibitors of the malarial parasite plastid, 96 hour incubation; 320,000 tested, 6.9% active; Potency, µM (series often up to 28.7 µM), hits mostly inhibitors; AID 504834, 2011; P. falciparum luciferase reporter growth, 96 h
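Parasite growth measured via integrated firefly luciferase reporter in P. falciparum. Infected erythrocytes at 2% hematocrit, 0.05% parasitemia final were treated 96 hours at 37 C under 5% CO2, and luminescence was read.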
FBPA Giardia inh: qHTS Assay for Inhibitors of Fructose-1,6-bisphosphate Aldolase from Giardia Lamblia; A8B2U2; purified Giardia FBPA; Potency, µM (titrated, usually from 59.6 µM), most hits filed as inhibitors; 290,000 tested, 0.71% active; AID 2451, 2010; note: nearly all actives have a fitted effect of over 55% in size
Target sequence (A8B2U2 whole entry, looked up): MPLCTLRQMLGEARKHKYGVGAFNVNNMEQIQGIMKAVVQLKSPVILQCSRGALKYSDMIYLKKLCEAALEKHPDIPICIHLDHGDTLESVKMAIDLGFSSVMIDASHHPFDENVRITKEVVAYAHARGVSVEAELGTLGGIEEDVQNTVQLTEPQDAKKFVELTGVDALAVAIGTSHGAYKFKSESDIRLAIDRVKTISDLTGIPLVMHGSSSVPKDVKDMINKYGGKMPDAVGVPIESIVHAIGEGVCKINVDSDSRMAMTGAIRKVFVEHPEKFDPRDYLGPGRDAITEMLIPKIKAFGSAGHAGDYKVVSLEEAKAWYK
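Giardia FBPA (40 nM reagent) was preincubated 10 min at RT with compound (up to 57.5 uM final), then substrate plus GAPDH/TPI/NAD/arsenate coupling system with diaphorase/resazurin was added; resorufin fluorescence (525/598 nm) was read after 20 min.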
Sm TGR block: qHTS Assay for the Inhibitors of Schistosoma Mansoni Peroxiredoxins | Schistosoma mansoni thioredoxin glutathione reductase (TGR), Q962Y6 | purified TGR, DTNB reduction, TNB absorbance 405 nm | Potency, µM (series often up to 114 µM), usual class: inhibitors | 360,000 tested, 3% active | AID 485364, 2010; note: nearly all actives have a fitted effect of over 60% in size
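Kinetic colorimetric format: TGR-catalysed, NADPH-driven DTNB reduction monitored via TNB absorbance. Enzyme dispensed at 20 nM; compound exposure 15 min at room temperature before reaction start.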
HCMV inh: qHTS Assay for inhibitors of the human cytomegalovirus (HCMV); 410,000 tested, 4.5% active; AID 1259415, 2018; activity change, negative = inhibition, % at 57.5 µM; HFF cells, HCMV-luciferase reporter, 72 h; active compounds read low; in the data active = activity change below about -60%; inconclusive = no clear call, values can overlap the other calls; inactive = above about -39%
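Screen run at 2 compound doses on HFFs infected with reporter HCMV, MOI 1 PFU/cell. Luciferase activity from cell lysates at 72 h post infection gave inhibition relative to buffer-only and Salinomycin wells.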
Pf growth 48h: Primary qHTS for delayed death inhibitors of the malarial parasite plastid, 48 hour incubation; 310,000 tested, 5.9% active; P. falciparum luciferase growth in erythrocytes, 48 h; AID 504832, 2011; Potency, µM (top dose mostly 28.7 µM), most hits filed as inhibitors
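Luminescence readout; reporter = integrated firefly luciferase in P. falciparum. RBC culture at 2% hematocrit, 0.1% parasitemia final, 37 C/5% CO2; decreased signal taken as growth inhibition.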
A number is an active result; i = inactive; ? = inconclusive; nt = no result shown. Most compounds without a hit are left out; they make up all but 14% or so of the library. Unless noted, calls come from the whole dose curve; as a rule, active = well fitted curve in the direction sought with a large enough effect; inconclusive = small, poorly fitted or top-dose-only effect, or another doubt; inactive = no such curve, though single readings can be large; an effect the other way counts as inactive or inconclusive.

SMILES | Pf growth 96h | FBPA Giardia inh | Sm TGR block | HCMV inh | Pf growth 48h
COc1ccc(C2OC3C(CO)OC(n4cnc5c(=O)[nH]c(N)nc54)C3O2)cc1 (centres undefined) | nt | i | nt | nt | nt
COc1ccccc1CNC(=O)CCNS(=O)(=O)c1ccc2c(c1)CCCC(=O)N2 | nt | nt | i | i | nt
Nc1cc(S(=O)(=O)N2CCCCC2)ccc1Oc1ccc(Cl)cc1 | i | i | i | -66 | i
CC(Sc1nnc2ccccn12)C(=O)Nc1ncc(Cl)cc1Cl (centres undefined) | i | i | i | i | i
Cc1ccc(Cn2nnc3c(=O)[nH]c(C4CCN(C(=O)Cc5ccccc5F)CC4)nc32)cc1 | nt | nt | i | i | nt
Cc1c(-c2ccc(Cl)cc2)c(=O)oc2c(CN3CCN(CCO)CC3)c(O)ccc12 | nt | nt | i | i | nt
Cc1ccc(-c2nc(CS(=O)(=O)CC(=O)NC3CCCCCC3)c(C)o2)cc1 | i | i | 25.1µM | i | i
COCCN(C(=O)Cc1cccs1)C(C(=O)NCc1ccc(OC)cc1)c1ccc(C(C)C)cc1 (centres undefined) | 2.94µM | i | i | i | 2.08µM
CCCCc1ccc(S(=O)(=O)N[C@H]2CC[C@@]34CCCN3C(=O)CCC[C@H]4[C@H]2Cc2ccccc2)cc1 | nt | nt | nt | i | nt
Fc1cccc(NCCc2c[nH]c3ccccc23)n1 | i | i | i | i | i
COc1ccc(C(NC(C)=O)c2ccc3cccnc3c2O)c(OC)c1 (centres undefined) | 3.29µM | ? | i | nt | 1.65µM
COc1ccc(OC(=O)N2C/C(=C/c3ccccc3)C(=O)/C(=C\c3ccccc3)C2)cc1 | nt | nt | nt | -97 | nt
CCCCCCN1C[C@H](n2cc(-c3ccc(F)cc3)nn2)[C@@H](O)C[C@@H]1c1ccc(Cl)cc1 | nt | nt | nt | -102 | nt
CC(=O)Nc1nc2n(n1)C(c1ccccc1)C=C(c1ccccc1)N2 (centres undefined) | 5.22µM | i | 3.98µM | nt | i
Oc1ccc(N=Nc2cccc(C(F)(F)F)c2)cc1C=Nc1ccc(N2CCOCC2)cc1 | 3.3µM | i | i | i | ?
Cc1ccc(/C=N/NC(=O)c2c(-c3ccccc3)noc2C)c(O)c1 | ? | nt | i | -110.0 | ?
CC(C)(C)n1ncc2c(=O)n(Cc3cccc(Cn4cnc5c(cnn5C(C)(C)C)c4=O)c3F)cnc21 | nt | nt | nt | -87.7 | nt
CCCCNC(=O)CS(=O)Cc1nc(-c2cccc(C)c2)oc1C (centres undefined) | 0.104µM | i | ? | i | nt
O=C(Nc1ccccc1N1CCN(C(=O)c2ccc(Cl)cc2)CC1)c1ccc2c(c1)OCO2 | nt | i | i | i | 3.7µM
C=C/C1=C/Cc2ccccc2[C@H](C[N+](=O)[O-])C(C(C)=O)(C(=O)OC)C1 (some centres undefined) | nt | i | nt | nt | nt
CCC1CO/C(=C(\C(Cl)=C(Cl)Cl)[N+](=O)[O-])N1 (centres undefined) | i | i | 8.91µM | i | i
COc1ccc(N2CCN(C3CCCN(S(=O)(=O)c4ccc(C)cc4C)C3)CC2)cc1 (centres undefined) | ? | nt | i | -73.1 | ?
COc1ccc(NC(=O)c2ccccc2OCc2ccc(F)cc2)c(OC)c1 | ? | i | i | i | ?
COc1ccc(NC(=O)c2nnn(CC(=O)Nc3ccc4c(c3)OCO4)c2N)cc1OC | ? | i | i | i | i
CC(Sc1nccn1C)C(=O)c1c(N)n(C)c(=O)n(C)c1=O (centres undefined) | i | nt | i | i | i
SMILES | Pf growth 96h | FBPA Giardia inh | Sm TGR block | HCMV inh | Pf growth 48h
COc1ccc(C(=O)CC(=O)C(=O)Nc2cc(C)ccc2C)cc1 | 9.3µM | i | i | i | nt
CC(=O)c1ccc(NC(=O)c2ccc3nc(-c4ccco4)c(-c4ccco4)nc3c2)cc1 | nt | ? | 0.794µM | nt | 11.7µM
O=C(CSCc1cc(=O)n2nc(C3CC3)sc2n1)Nc1ccc(F)cc1 | ? | nt | i | i | i
CN1CCN(Cc2cc(=O)oc3ccc(Cl)cc23)CC1 | 13µM | i | i | i | i
O=C(O)c1ccc(O)c2ncccc12 | ? | nt | i | i | ?
CCC(C)(C)n1nnnc1C(c1cc2cc(C)ccc2[nH]c1=O)N1CCCc2ccccc21 (centres undefined) | ? | ? | ? | i | nt
COc1ccc(CCNC(=O)c2cnn(-c3cccc(C)c3)c2C2CCNCC2)cc1OC | nt | nt | i | i | nt
CCc1ccc(C(C(=O)NCc2ccc(OC)cc2)N(CCOC)C(=O)Cc2cccs2)cc1 (centres undefined) | 1.47µM | i | i | ? | 4.15µM
CC1CCC(NC(=O)c2ccc3c(c2)N(Cc2ccccc2)C(=O)c2ccccc2S3(=O)=O)CC1 (centres undefined) | nt | nt | i | ? | nt
Cc1nc2sccn2c(=O)c1S(=O)(=O)Nc1cc(C(F)(F)F)ccc1Cl | nt | nt | i | i | nt
CCOC(=O)c1noc2ncnc(Nc3cc(Cl)c(OC)cc3OC)c12 | nt | nt | i | i | nt
COC(=O)c1c(NC(=O)CCS(=O)(=O)c2ccccc2)sc2c1CCN(C)C2 | ? | i | ? | -90.1 | 13.1µM
CCCCCCSc1ccc([C@H]2N[C@@](Cc3ccccc3)(C(=O)OC)[C@H]3C(=O)N(CC)C(=O)[C@@H]23)cc1 | 0.47µM | nt | i | i | 0.83µM
CN(CC(=O)Nc1n[nH]c(=S)s1)S(=O)(=O)c1cccc2cccnc12 | 5.22µM | ? | i | i | i
CCC(CC)NC(=O)c1cc2c(C)nn(Cc3ccccc3Cl)c2s1 | nt | i | i | i | 13.1µM
O=C(CSc1nc2ccc(Cl)cc2[nH]1)NCc1ccco1 | ? | i | 14µM | i | i
CC1(C)CC[C@]2(C(=O)O)CC[C@]3(C)C(=CC[C@@H]4[C@@]5(C)CC[C@H](O[C@@H]6O[C@H](C(=O)O)[C@@H](O)[C@H](O[C@@H]7OC[C@H](O)[C@H](O)[C@H]7O)[C@H]6O)C(C)(C)[C@@H]5CC[C@]43C)[C@@H]2C1 | nt | nt | nt | -100 | nt
O=C(NCCCc1nc2ccccc2n1Cc1ccc(Cl)cc1)c1ccco1 | nt | nt | i | i | nt
CC(C)C[C@H](NC(=O)CNC(=O)[C@H](C)NC(=O)[C@H](CC(C)C)NC(=O)[C@H](CCCNC(=N)N)NC(=O)[C@H](Cc1cnc[nH]1)NC(=O)[C@@H](NC(=O)[C@@H](NC(=O)[C@@H]1CSSC[C@H](NC(=O)[C@@H](N)CO)C(=O)N[C@@H](CC(N)=O)C(=O)N[C@@H]([C@@H](C)O)C(=O)N[C@@H](C)C(=O)N[C@@H]([C@@H](C)O)C(=O)N1)C(C)C)[C@@H](C)O)C(=O)N[C@@H](CC(C)C)C(=O)N[C@@H](CO)C(=O)N[C@@H](CCCNC(=N)N)C(=O)N[C@@H](CO)C(=O)NCC(=O)NCC(=O)N[C@H](C(=O)N[C@H](C(=O)N[C@@H](CCCCN)C(=O)N[C@@H](CC(=O)O)C(=O)N[C@@H](CC(N)=O)C(=O)N[C@@H](Cc1ccccc1)C(=O)N[C@H](C(=O)N1CCC[C@H]1C(=O)N[C@H](C(=O)N[C@@H](CC(N)=O)C(=O)N[C@H](C(=O)NCC(=O)N[C@@H](CO)C(=O)N[C@@H](CCCCN)C(=O)N[C@@H](C)C(=O)N[C@@H](Cc1ccccc1)C(N)=O)C(C)C)[C@@H](C)O)C(C)C)C(C)C)C(C)C | nt | i | nt | nt | nt
Cc1ccc(-n2c(Cc3cccn3C)nnc2SCC(=O)NCc2ccco2)cc1 | i | i | 40µM | i | 8.3µM
CCN(CC)S(=O)(=O)c1ccc(Cl)c(NC(=O)COC(=O)c2ccc(O)cc2)c1 | 4.65µM | i | i | i | ?
Cc1onc(-c2ccccc2Cl)c1C(=O)Nc1ccc(CN2CCCC2)cc1 | nt | i | 79.4µM | i | ?
CCC(C)NC(=O)CS(=O)Cc1nc(-c2cccc(C)c2)oc1C (centres undefined) | i | i | 25.1µM | i | nt
Cc1ccc(NC(=O)CS(=O)Cc2nc(-c3ccc(C)cc3)oc2C)cc1 (centres undefined) | i | i | i | i | nt
O=C(Nc1cccc(Cl)c1)N(CCN1CCOCC1)Cc1cccc(Cl)c1 | i | i | i | i | ?
COc1ccc(N2CCN(CCNC(=O)c3c(C)cc(=O)oc3C)CC2)cc1 | ? | nt | i | i | 11.7µM
CC(CCc1ccccc1)NC(=O)CSc1nnnn1C (centres undefined) | 4.7µM | i | i | i | i
